Values joined by “and” are separate entries in the source; they are usually repeats but may differ in a detail not shown here. Identical values can stand only once. This is part of a sample that, as a whole, favours compounds with a hit. Of some 79,000 tested, about 15% had one in any assay. Unmarked numbers belong to inactive results. Active and inactive are the calls of the source. Rule as the data show it: active = growth inhibition above about 70%; inactive = the rest.
Legend:
[1] = NCI Yeast Anticancer Drug Screen. Data for the rad50 strain (AID 155);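 also: 0% = growth of vehicle-only cultures of the same strain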; settings: S. cerevisiae rad50 strain growth inhibition, hits give high values; at 50.0 µM unless noted
Outline: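 Genetically altered yeast (DNA repair pathway); compound treatment; growth inhibition vs vehicle ctrl.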

[2] = NCI Yeast Anticancer Drug Screen. Data for the mec2-1 strain (AID 157); settings: S. cerevisiae mec2-1 strain, hits give high values; at 50.0 µM unless noted
Outline: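 Growth inhibition is read against vehicle-treated controls after compound exposure of the mec2-1 yeast strain, which is defective in DNA damage repair or cell cycle control.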

[3] = NCI Yeast Anticancer Drug Screen. Data for the sgs1 mgt1 strain (AID 161);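 also: 0% = growth of cultures given vehicle only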; settings: S. cerevisiae sgs1 mgt1 strain, hits give high values; at 50.0 µM unless noted
Outline: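 Compounds are added to genetically altered yeast, and growth is compared with cultures given vehicle alone to give percent inhibition.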

[4] = NCI Yeast Anticancer Drug Screen. Data for the cln2 rad14 strain (AID 165);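 also: 0% = growth equal to vehicle treated cultures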; settings: S. cerevisiae cln2 rad14 strain, hits give high values; at 50.0 µM unless noted
Outline: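 Growth inhibition, relative to vehicle-treated controls, is the read-out. The test organism is a yeast strain with defined genetic alterations, cln2 rad14.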

[5] = NCI Yeast Anticancer Drug Screen. Data for the bub3 strain (AID 167); settings: S. cerevisiae bub3 mutant strain, hits give high values; at 50.0 µM unless noted
Outline: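 Yeast carrying a defined mutation is treated with each compound, and growth is compared with that of vehicle-exposed cells to give inhibition.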

[6] = NCI Yeast Anticancer Drug Screen. Data for the mlh1 rad18 strain (AID 175); settings: S. cerevisiae mlh1 rad18 strain growth inhibition, hits give high values; at 50.0 µM unless noted
Outline: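 Cells of a genetically altered yeast strain, deficient in DNA damage repair, were treated with compound. Their growth was then compared with that of vehicle-treated cultures to give inhibition.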

Row | Structure (SMILES) | growth inhibition [1] | growth inhibition [2] | growth inhibition [3] | growth inhibition [4] | growth inhibition [5] | growth inhibition [6]
1 | CC1(C)OC2C(/C=C\C(=O)c3ccccc3)OC(n3ccc(=O)[nH]c3=O)C2O1 (stereo not drawn) | -36.6% | 10.3% | 5.6% | 13.4% | -1.55% | -1.5%
2 | CC(=O)OCC1OC(OC(C)=O)C(OC(C)=O)C(OC(C)=O)C1OC(C)=O (stereo not drawn) | -0.8% and 33.3% | 0.25% and 9.6% | -17.5% and 21.1% | -30.9% and 11.5% | -14.4% and 5.45% | -26.1% and 8.9%
3 | C=C(C)C(=NC(C)(C)C)Nc1ccc(C(=O)OCC)cc1 | -8.3% | -5.6% | -11.8% | -21.2% | -24.1% | -45.6%
4 | N#CCc1cccc(Cl)c1Cl (tested in a mixture with another compound) | 6.8% | -15.3% | 3.55% | -22.4% | 14.4% | -7.55%
5 | CC1CCC(c2ccccc2)(c2ccccc2)C1=O (stereo not drawn) | 11.8% | -1.8% | -2.5% | -15% | -1.15% | -2.25%
6 | CCCCCN=C(N)C(N)=NCCCCC | 47.8% | 8% | 24.7% | -31.1% | 5.5% | 24.9%
7 | Cc1nc2ccncc2[nH]1 | -7.7% | -1.3% | -17.4% | 0.05% | -10.6% | -8.2%
8 | CCOC(=O)CSCC(=O)OCC | 3.6% | -9% | -17.2% | 8.45% | -9.4% | -4.65%
9 | O=c1oc(-c2ccccc2)nc2c1sc1nc(-c3ccccc3)oc(=O)c12 | 47.9% | 30.7% | 43.3% | 79.8% (active) | 24.6% | 49.4%
10 | CCC(=O)Nc1ccccc1Cl | 3.6% | -1.1% | -15.4% | -42.6% | -1.95% | 4.95%
11 | Cc1ccc(S(=O)(=O)Oc2ccc3oc4cccc(NCCN(C)C)c4c(=O)c3c2)cc1 | -3.5% | -13.7% | -21.4% | 5% | -6.4% | 3.1%
12 | CCOc1cc(C=O)c2c(ccc3ccc(OC)c(OC)c32)c1OC | 86.5% (active) | 90.8% (active) | 84.7% (active) | 83.5% (active) | 82.4% (active) | -11.8%
13 | Cc1ccc(C(C)C)cc1NC(=O)c1ccc([N+](=O)[O-])cc1 | -5.15% | 16.4% | 16.9% | -5.8% | 2.6% | 21.6%
14 | C=CCOC(=O)NC(CC(C)C)C(=O)NCC(N)=O (stereo not drawn) | -10.4% | 1.9% | -4.3% | -10.9% | -45.5% | -28%
15 | CCOC(=O)C/C(O)=C(/C=N/C(=S)NNC(C)=O)C(=O)OCC | -27.1% | -28.9% | -32.2% | 2.65% | -19.6% | -8.65%
16 | Cc1c2noc1CCCCCCCCCCC2 | 18.9% | 20% | 3.6% | -4.15% | -13.7% | 17.9%
17 | CC1=NN(C(=O)CC(=O)Nc2ccc(C)cc2)C(=O)C1N=Nc1ccc(S(=O)(=O)c2ccc(N=NC3C(=O)N(C(=O)CC(=O)Nc4ccc(C)cc4)N=C3C)cc2)cc1 (stereo not drawn) | 49.8% | 36% | 36.8% | 21.2% | -1.2% | 39.6%
18 | CCCCC/C(=N\c1nc[nH]c1C(N)=O)OCC | -29.9% | -12.9% | -37.9% | -7.1% | -27.8% | -25.6%
